An excerpt weighted towards active compounds, which were near 19% of everything screened.
uPA surface inh: inhibitors of cell surface uPA generation; cell surface uPA generation assay, qHTS; Potency, µM (highest dose often 38.3 µM), for the others: top-dose activity change, negative = inhibition, most hits filed as inhibitors; 0.31% of 330,000 active; AID 540303; active means well fitted inhibition curve with a large enough effect; inconclusive means small, poorly fitted or top-dose-only effect; inactive means no such curve, though single readings can be large or run the other way; tested in mouse RAW 264.7 cells; further: potency means the concentration at half of the fitted maximal effect; nearly all actives have a fitted effect of over 55% in size
HT1080NT lethal: kills 2HG-producing HT-1080-NT fibrosarcoma cells. HT-1080-NT fibrosarcoma viability, CellTiter-Glo ATP luminescence, 48 h. Potency, µM (series often up to 46.1 µM), for inactives: at the highest dose activity, negative = less viability, usual class: cytotoxic. 1.6% of 360,000 active;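 further: NT is the 2HG producing partner of a matched IDH1 knockdown line; potency means the concentration at half of the fitted maximal effect; 0% = DMSO-treated cells and -100% = media-only wells without cells; nearly all actives have a fitted effect of over 55% in size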
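HT-1080-NT; 750 cells/well; 5% FBS RPMI; 48 h compound, 37 degrees C; CellTiter-Glo luminescence; curve fitting and curve-class assignment.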
IL-1B inflam inh: inflammasome signaling inhibition, IL-1 beta readout; THP-1 LPS/ATP IL-1B secretion, AlphaLISA, 16 h; stronger effect = lower value; activity change, % at 57.5 µM; 4.7% of 360,000 active; AID 743279; in the data active means activity change below about -50%; inconclusive means mostly about -30% to -49%
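THP-1 cells pretreated 1 hr with compounds (up to 57.5 uM final), then stimulated with LPS (250 ng/mL final) plus ATP (1.25 mM final); secreted IL-1B measured by AlphaLISA after 16 hr, decreased signal indicating inhibition.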
HT1080 IDH1KD tx: toxicity to HT-1080 IDH1 knockdown cells (counter line); 2% of 360,000 active; HT-1080 IDH1 knockdown viability, ATP luminescence, 48 h; Potency, µM (doses to about 46.1 µM), for the others: at the top dose activity, negative = toxicity, most hits filed as cytotoxic;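 further: potency means the concentration at half of the fitted maximal effect; 0% = DMSO wells and -100% = cell-free medium wells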
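Using the IDH1-knockdown HT-1080 line run in the same batch and compound series as the NT line, viability after 48 h at 37 °C was determined by CellTiter-Glo luminescence and expressed as % activity.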
TDP1 cell CPT: DT40-hTDP1 cell growth loss with CPT. chicken DT40 Tdp1-/-;hTDP1 cells + 20 nM CPT, ATP luminescence, 48 h. Potency, µM (highest dose often 46.2 µM), inactives show top-dose activity change, negative = growth inhibition, most hits filed as inhibitors. 12% of 420,000 active; further: potency means the concentration at half of the fitted maximal effect; nearly all actives have a fitted effect of over 55% in size
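Cell growth measured by CellTiter-Glo luminescence after a minimum 48 h, 37 C compound exposure with 20 nM CPT in Tdp1-knockout DT40 cells stably expressing hTDP1, seeded 400/well; qHTS titration format.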
TDP1 cell noCPT: qHTS for Inhibitors of human tyrosyl-DNA phosphodiesterase 1 (TDP1): qHTS in cells in absence of CPT; DT40 Tdp1-/- hTDP1 cells, no CPT, ATP luminescence, 48 h; Potency, µM (doses to about 46.2 µM), without a hit: top-dose activity change, negative = growth inhibition, hits mostly inhibitors; 15% of 420,000 active; further: potency means the concentration at half of the fitted maximal effect; nearly all actives have a fitted effect of over 55% in size
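Cells were dispensed at 400 per well, compounds added by pin tool, plates incubated ≥48 hr at 37 °C, then CellTiter-Glo added for 30 min at room temperature before luminescence reading. Line: DT40 Tdp1-/- complemented with hTDP1; camptothecin omitted.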
* marks the source's active call; other numbers are inactive results; ? = inconclusive; · = no result shown; ! = not active in a repeat; [ ] = remark or other dose. Unless noted, the call rests on the fitted dose curve; in most records, active means well fitted curve in the direction sought with a large enough effect; inconclusive means small, poorly fitted or top-dose-only effect, or another doubt; inactive means no such curve, though single readings can be large; an effect the other way counts as inactive or inconclusive. Unless noted, on the % scale 0 is the no-effect control and ±100 the full control effect.

SMILES	uPA surface inh	HT1080NT lethal	IL-1B inflam inh	HT1080 IDH1KD tx	TDP1 cell CPT	TDP1 cell noCPT
COc1cc(C)ccc1OCCSc1nc2ccc(NC(=O)c3ccco3)cc2s1	·	·	·	·	23.1µM*	10.3µM*
CN(CCc1ccccc1)C(=O)c1ccc(NC(=O)Cc2ccc(NC(=O)C3CCN(C(=O)C4CC4)CC3)cc2)cc1	11.6%	-14.5%	-56.1*	-25.9%	23.1µM*	?
CC(=O)c1c(OCC(=O)O)ccc2c(C)cc(=O)oc12	·	12.0%	17.0	-1.6%	-21.0%	-0.9%
O=C(/C=C/c1ccc2c(c1)OCCCO2)c1ccccc1O	3.6%	?	-28.2	?	?	?
CC1(C(=O)NS(=O)(=O)c2ccc(Br)cc2)CCN1C(=O)CCC1CCCC1 (stereo not drawn)	·	-0.3%	41.1	11.6%	-10.0%	-6.8%
COc1ccc(NC(=O)CC2C(=O)N(c3ccc(C)cc3)C(=O)N2Cc2ccc3c(c2)OCO3)cc1 (stereo not drawn)	·	·	·	·	-28.5%	?
C=CCn1c(C)cc(-c2csc(NC)n2)c1C	-1.0%	?	-96.4*	-14.5%	?	?
O=C(OCC(=O)N1CCCC1=O)c1nc(Cl)c(Cl)c(Cl)c1Cl	?	-7.5%	-95.0*	?	-6.1%	2.5%
CC1CCN(C2=NC(=O)/C(=C/c3ccccc3F)S2)CC1	-5.3%	-4.3%	-99.2*	-21.4%	-3.7%	?
COc1ccc(CC(=O)Nc2nc(OCC(F)(F)F)cnc2-c2ccc(Cl)cc2Cl)cc1	·	?	-1.7	?	?	?
COc1cccc(C(=O)NC2CCCc3ccccc32)c1OC (stereo not drawn)	-7.5%	-12.3%	32.2	-7.3%	?	23.1µM*
CCOC(=O)/C=C/C(=O)Nc1ccccc1C(=O)NC1CCCCC1	-8.8%	-7.9%	-51.1*	?	?	?
CCn1c(O)c(N=NC(=O)c2cccnc2)c2cc(Br)ccc21	-4.2%	-28.5%	67.4	8.0%	?	23.1µM*
CN1C(=O)NC(c2ccc(Cl)cc2)C2=C1CC(C)(C)CC2=O (stereo not drawn)	4.9%	1.3%	15.2	9.3%	14.3%	-1.8%
CCOc1cc(C2NC(=O)NC(c3ccccc3)=C2C(=O)c2ccccc2)c(Br)cc1OCC(=O)O (stereo not drawn)	-1.0%	11.2%	0.8	6.7%	-21.4%	-11.6%
CCCCN1C(=O)/C(=C2\SC(N3CCCCC3)=NC2=O)c2ccccc21	-10.9%	1.7%	-28.2	3.8%	23.1µM*	?
NCc1ccccc1CC(=O)N[C@@H]1C(=O)N2C(C(=O)O)=C(CSc3nnnn3CC(=O)O)CS[C@H]12	·	·	·	·	12.8%[21.1 µM]	0.5%[21.1 µM]
O=c1cc(-c2ccccc2)oc2cc(O)c(O)c(O)c12	?	-14.3%	1.3	-9.3%	16.8µM*!	29.9µM*
CCC1(C2CCN(C(=O)c3csc(C(C)=O)c3)CC2)NC(=O)N(CCc2scnc2C)C1=O (stereo not drawn)	·	·	·	·	12.3%[9.04 µM]	-14.1%
CCCCC(=O)NC(=S)Nc1cccc(NC(=O)CC)c1	1.0%	-9.8%	-13.9	-6.5%	-16.9%	-20.9%
NC(Cc1ccc(Cl)cc1)c1csc(Nc2ccc(C(F)(F)F)cn2)n1 (stereo not drawn)	·	?	-67.4*	?	9.2µM*	9.2µM*
CC1=C(C(=O)N(C(C)C)C(C)C)CC(CC(=O)NC2CCCC2)C(=O)N1Cc1ccccc1 (stereo not drawn)	·	11.0%	1.0	-1.9%	-14.6%	?
CCOC(=O)C1(C)CCCN1C(=O)c1cc(F)ccc1C (stereo not drawn)	·	25.7%	20.9	19.4%	?	-14.4%
COC(=O)c1ccc(C(=O)OC)c(NC(=O)N2c3ccccc3Sc3ccccc32)c1	-0.5%	4.2%	34.8	-4.3%	?	?
O=C1OCC/C1=C\NCCCN/C=C1\CCOC1=O	·	-5.7%	-0.7	-5.4%	-8.1%	-17.2%
SMILES	uPA surface inh	HT1080NT lethal	IL-1B inflam inh	HT1080 IDH1KD tx	TDP1 cell CPT	TDP1 cell noCPT
Cc1cccc(N(CC(=O)N2CCCCCC2)S(C)(=O)=O)c1	0.5%	0.2%	-13.5	1.6%	-2.7%	-13.0%
Cn1c(=O)[nH]c(=O)c2c1nc(CN1CCN(c3ccccc3F)CC1)n2Cc1ccc(F)cc1	·	·	·	·	-25.4%	-26.7%
COc1ccc(NC(=O)C2=CC(c3ccc(C)cc3)=NS(=O)(=O)N2C)cc1OC	-9.3%	0.7%	1.4	-1.9%	23.1µM*	20.6µM*
CCOc1cccnc1Sc1ccccc1	-5.2%	2.8%	-18.5	-0.8%	-7.9%	-0.7%
COc1ccccc1N1CCN(C(=O)c2cn(C)c3ccc(S(=O)(=O)N(C)C4CCCCC4)cc3c2=O)CC1	·	·	·	·	-27.1%	?
CCOC(=O)C(C(=O)OCC)C1OC(=O)c2cc3c(cc21)C(=O)OC3C(C(=O)OCC)C(=O)OCC (stereo not drawn)	-5.0%	?	-97.7*	?	?	-11.3%
CCc1cc(-c2nnn(CCC3COCCO3)c2CC)ccc1-c1cn(Cc2ccccc2)nn1 (stereo not drawn)	·	-6.3%	0.2	-28.4%	16.4µM*	20.6µM*
COc1cc(C2C(C#N)=C(N)Oc3cc(C)oc(=O)c32)cc(OC)c1OC (stereo not drawn)	0.2%	14.0%	15.9	15.5%	?	23.1µM*
O=C(Cn1sc2ccccc2c1=O)Nc1ccccc1	·	?	-104.2*	?	2.31µM*	2.06µM*
O=C(NC(c1ccc(Cl)cc1)c1ccsc1)C1CCN(Cc2ccc(Oc3ccccc3)cc2)CC1 (stereo not drawn)	·	14.6µM*	-62.5*	11.6µM*	2.59µM*	2.59µM*
Cc1sc2c(c1C)c(=O)n(CCc1ccccc1)c(=O)n2Cc1ccc(F)cc1	·	·	·	·	?	18.4µM*
O=C(O)C(Cc1cn[nH]n1)=NO	-15.3%	9.2%	12.0	4.2%	0.6%	-13.7%
O=C1CCC/C1=c1\s/c(=C\c2cccnc2)c(=O)n1-c1ccccc1	-7.6%	-0.3%	-74.9*	-2.0%	?	16.4µM*
COc1cccc(C(=O)c2cn(CC(=O)NCCc3ccccc3)c3nc(C)ccc3c2=O)c1	·	·	·	·	-21.4%	?

Assay outcomes deposited in PubChem by National Center for Advancing Translational Sciences (NCATS).
